For 18 compounds, Percent Effect results are on record in ChEMBL document CHEMBL3988442, “University of Dundee, Small-Polar-MMV Screening Library” (2021).

In this assay the target is AMP-activated protein kinase, AMPK (Homo sapiens) (UniProt P54646+O43741+P54619+Q9UGJ0+Q9Y478+Q13131+Q9UGI9). In words: AMP-dependent Kinase enzyme assay. An in vitro enzyme assay that detects ADP turnover that is directly proportional to AMPK activity. This uses naive AMPK that is activated during the assay with MK-8722. The format is functional. On the set-up: scale not given: direction of the effect not stated beside the values. Conditions: 30 µM.

With `O=C(c1cscn1)N1CCc2[nH]nc(Nc3ccccc3)c2C1`, the Percent Effect is 10.9%.

For `O=C(CCn1ccnc1)N1CCC(c2nnc(-c3ccccn3)o2)CC1`, the Percent Effect came out at 1.44%.

As to `CCN(C(=O)Cn1cc(NC(=O)C(C)(C)C)cn1)c1ccccc1`, the Percent Effect is -3.26%.

Take `CCC1(CC)CC(=O)N(CC(O)c2ccc(F)cc2)C1=O` (stereo not drawn): the Percent Effect is 8.69%.

Turning to `O=S(=O)(NCCCn1cncn1)c1ccc2c(c1)OCCO2`, the Percent Effect worked out at 8.28%.

`CCC(O)Cn1nc(-c2ccc(C(=O)O)cc2)cc1-c1ccc(F)cc1` (stereo not drawn): the Percent Effect was determined as 12%.

As to `Cc1cc(C)n(CC2CCN(CC(O)COc3ccccc3)CC2)n1` (stereo not drawn), the Percent Effect stood at 2.9%.

On to `CCCN1CCC(N2CCC(Cn3cc(C4CC4)nn3)CC2)CC1`, for which the Percent Effect worked out at 2.68%.

As to `O=C(NCc1nc[nH]n1)c1cc(COc2cccc(C(F)(F)F)c2)[nH]n1`, the Percent Effect is -6.06%.

As for `CCCC(=O)Nc1cccc([C@H]2C[C@@H](NC(C)=O)CCO2)c1`, the Percent Effect is 13.7%.

As for `Cc1cc(C(=O)N2CC[C@@]3(O)CCN(C(=O)N4CCCC4)C[C@H]3C2)no1`, the Percent Effect is 5.71%.

Turning to `O=C1C(N2CC[C@@H](O)C2)CCCN1Cc1cccc(C(F)(F)F)c1` (stereo partly drawn), the Percent Effect came out at 5.51%.

As for `Cc1nc2c(c(NCCc3nccs3)n1)CCN(CC1CC1)CC2`, the Percent Effect is 6.45%.

Regarding `CO[C@@H]1c2ccccc2C2(CCN(C(=O)CNC(=O)C(C)C)CC2)[C@H]1O`, the Percent Effect is 13.3%.

Regarding `Cc1nc(N)nc(C)c1CC(=O)N1CCC2(CC1)OCCCC2O` (stereo not drawn), the Percent Effect was 73.8%.

Consider `COC(=O)C1CCN(C(=O)Cn2ccc(-c3ccc(F)cc3)n2)CC1`, for which the Percent Effect was -0.768%.

In the case of `Cc1ccnc2c1NC(=O)CN2C(=O)CCc1ccccc1`, the Percent Effect is -1.93%.

Regarding `CN(C)c1ccc(CN2CCN(c3ccc(C#N)cc3)C(=O)C2)cn1`, the Percent Effect was -0.161%.
